Only some compounds are listed: those with a hit (about 4.1% of all), similar ones and a draw of the others.
MIN6 prolif-1: MIN6 beta-cell proliferation induction; 330,000 tested, 0.29% active; AID 2380; MIN6 cells proliferation, ATPlite luminescence, 48 h; cells starved in 0.2% serum; 100% = growth in 10% serum; proliferation, % at 10 µM;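 active = compounds whose signal lies at least 3.5 SD above the mean of all wells on their plate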;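 note: 0% = DMSO-treated cells in low-serum medium and 100% = 10% serum control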
FAS-TE inh: blocks the thioesterase domain of human fatty acid synthase; AID 602261; inhibition, % at 15 µM; recombinant FAS-TE, OMFH fluorogenic substrate, fluorescence endpoint; 360,000 tested, 0.67% active;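 active = compounds whose normalised, plate-corrected inhibition of enzyme fluorescence in the single-dose primary screen is 50% or more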;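 note: 0% = DMSO with enzyme and 100% = substrate without enzyme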
MPTP block: inhibitors of mitochondrial permeability transition pore; isolated mouse mitochondria, Ca2+ swelling absorbance, 30 min; inhibition, % at 10 µM; 360,000 tested, 1.4% active; AID 602449;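 active = inhibition of 50% or more, scaled per plate between neutral and stimulator controls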;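 note: 0% = DMSO wells given calcium and 100% = 1 mM EGTA wells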
pCIP destab: compounds decreasing mouse p/CIP protein stability; Q05BA5; F442A p/CIP-EGFP cells, EGFP fluorescence, 16 h; decrease of EGFP signal, % at 10 µM; 290,000 tested, 0.01% active; AID 1984;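 active = EGFP signal decrease of at least 30% at 10 µM or well 3 SD below plate mean, unless failing retest; inactive = the rest, including hits failing retest or dose response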
NR3A LBD binder: modulators (binders) of human NR3A ligand-binding domain. Tm shift relative to glycine control, % at 25 µM. NR3A LBD differential scanning fluorimetry, Tm shift; 0% = protein alone, 100% = glycine-bound protein. 340,000 tested, 2.5% active;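 active = melting temperature shift of at least 10% of the positive control shift, at one fixed dose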
MIN6 prolif-2: confirmation of inducers of beta-cell replication in MIN6 cells; shares compounds with MIN6 prolif-1; MIN6 beta-cell proliferation, ATPlite luminescence, 48 h; cells kept in 0.2% serum; scaled between 0.2% and 10% serum; proliferation increase, % at 50 µM; 920 tested, under 10 active; AID 463095;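 active = proliferation increase above 40% at any of the four tested concentrations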
* = called active by the depositor; . = no result shown.

SMILES | MIN6 prolif-1 | FAS-TE inh | MPTP block | pCIP destab | NR3A LBD binder | MIN6 prolif-2
O=C(Cn1cnc2c(OCc3ccccc3)ncnc21)NCCCc1ccccc1 | -2.2 | 0.3 | 1.2 | . | -0.1 | .
Cc1ccc(NC(=O)CSc2ccc(-c3ccc4c(c3)OCO4)nn2)cc1F | 0.0 | -11.5 | 1.7 | 1.9 | -3.4 | .
CCOc1ccc(C(=O)NCC(=O)OCCCC(=O)c2ccc(F)cc2)cc1OCC | 13.8* | 2.3 | -2.1 | . | 1.2 | -2.3
CSc1cccc(NC(=O)C(=O)NCc2ccccc2)c1 | -4.7 | -4.4 | 1.3 | 0.3 | -1.0 | .
CCOC(=O)C1=C(COC(=O)/C=C/c2ccccc2F)NC(=O)NC1C (stereo not given) | 12.4* | -0.7 | -1.5 | . | 0.8 | -2.0
Cc1oc(/C=N/NS(=O)(=O)c2ccccc2)cc1Br | 0.0 | -9.0 | 1.6 | 8.5 | 2.8 | .
CC(=O)N1CCc2cc(NC(=O)C3(C)CCN3CCc3ccccc3)ccc21 (stereo not given) | . | 14.5 | -0.2 | . | . | .
Cc1cccc(/C=N/n2c(C3CCCCC3)n[nH]c2=S)c1 | 6.7* | 11.1 | 1.0 | -4.0 | -1.2 | -6.5
Cc1ccc(/C=N/NC(=O)CSc2nc3ccccc3s2)o1 | 0.0* | -4.0 | 0.2 | -24.6 | -5.0 | 2.2
CN1OC[C@@H]2CN[C@H](c3ccc(-c4cc5ccccc5o4)cc3)C[C@@H]21 | . | -8.5 | -2.6 | . | . | .
Oc1c(C=C2N=c3ccccc3=N2)sc(=S)n1-c1ccc(F)cc1 | 0.0 | -8.9 | 15.7 | -12.3 | 9.0 | .
Cc1cc(C)c(S(=O)(=O)c2ccccc2)c(Cl)n1 | 4.9* | -2.0 | -0.4 | 1.1 | -0.8 | -0.7
COc1ccccc1Nc1nc(C)nc2c1oc1ccccc12 | 10.2* | 5.0 | -0.4 | -9.1 | 3.5 | 3.1
CCc1cccc(CC)c1N(COC)C(=O)Cn1nnc2ccccc21 | 9.7* | -1.4 | 1.2 | -10.5 | -0.1 | -3.0
Cc1cc(=O)n2[nH]c(SCc3ccccc3)nc2n1 | 8.3* | -3.7 | -0.7 | 0.0 | 0.4 | -1.1
CC(C)Cn1c(N)c(/C=N/NC(=O)c2ccc(Cl)cc2)c(=O)n(C)c1=O | 6.5* | -4.7 | 1.6 | -4.6 | -0.6 | -0.6
CNC(=O)/C(C#N)=C\c1cc(C)n(-c2ccc(N3CCOCC3)cc2)c1C | -1.1 | -0.7 | 0.8 | -9.4 | -1.8 | .
CCCCn1c(=N)n(CC(=O)c2ccco2)c2ccccc21 | 3.2 | -9.3 | 0.4 | -11.1 | 2.2 | .
COCC(C)n1c(SCC(=O)N2CC(=O)Nc3ccccc32)nc2ccccc2c1=O (stereo not given) | 10.9* | -5.2 | 0.0 | . | -2.8 | 1.3
NCc1csc(NC(=O)Nc2cccc(Cl)c2)n1 | . | -9.6 | 2.1 | . | . | .
CCOC(=O)c1c(C)[nH]c(C)c1C(=O)CSc1nnnn1-c1ccccc1 | 5.5* | -5.0 | 4.9 | -2.4 | 3.5 | 3.2
COc1ccc(OC)c(N2C(N)=NC(N)=NC23CCCC3)c1 | 5.7* | -7.2 | -0.6 | -6.9 | -3.1 | 0.5
CNS(=O)(=O)c1cccc(C(=O)OCC(=O)NC(C)CCc2ccccc2)c1 (stereo not given) | -4.7 | -1.7 | 0.8 | -1.6 | 1.3 | .
O=C(N/N=C/c1ccccc1)NC1CCCCC1 | -0.9 | 7.9 | -11.4 | 8.6 | -0.9 | .
O=C(O)c1c[nH]c2ccc(F)cc2c1=O | 6.8* | -2.7 | -0.7 | 0.5 | 0.0 | 2.5
SMILES | MIN6 prolif-1 | FAS-TE inh | MPTP block | pCIP destab | NR3A LBD binder | MIN6 prolif-2
CC(=O)N1CCN(CC(O)Cn2c3ccccc3c3ccccc32)CC1 (stereo not given) | 6.6* | -3.4 | -0.2 | -11.6 | -4.0 | -5.8
C=CCOn1c(C)c(C(C)=O)c2c3no[n+]([O-])c3ccc21 | 7.6* | 5.5 | 0.8 | -9.1 | 1.7 | 4.4
CC(C)Cc1nc2n[nH]c(N)c2c2c1CCC2 | 0.0* | -2.1 | 0.1 | 1.3 | 1.7 | 1.7
Cc1ccc(-c2cc(NC(=O)c3ccccc3)on2)cc1 | -0.8 | 0.4 | 0.4 | -5.5 | -13.3 | .
Cc1ccc(C(=O)NCC(=O)OCc2cccc(Br)c2)cc1 | 2.7 | 5.1 | -2.0 | . | 2.2 | .
CCC[C@@H](O)c1cc2cc(OC)c(OC)cc2c(=O)o1 | 11.5* | -7.5 | 0.2 | . | 1.3 | -6.4
Cc1ccccc1-c1nc(-c2ccc(Br)o2)no1 | -0.3 | 17.8 | -1.7 | -1.7 | 2.2 | .
COCc1cc(C)nc(SCC(=O)Nc2ccc(N3CCOCC3)cc2)c1C#N | -1.6 | 3.1 | -1.2 | -13.9 | -1.1 | .
CN1C(=O)N(C)c2ccc(Br)c3cccc1c23 | 8.6* | 11.5 | -0.1 | 9.5 | 0.2 | 1.4
CC(=O)C1CCN(Cc2ccccc2)CC1 | 5.8 | -2.5 | -1.3 | -26.4 | -1.7 | .
COc1cccc(C(C(=O)NC(C)(C)C)N(C(=O)CCC(=O)Nc2cc(C)on2)C(C)(C)C)c1OC (stereo not given) | 5.2* | -3.5 | -2.7 | -20.5 | -2.5 | -0.8
CCOc1ccc(NC(=O)C2CCCN(c3c(CC)c(C)nc4ncnn34)C2)cc1 (stereo not given) | -2.0 | -1.9 | -0.4 | -12.6 | 0.2 | .
COC(=O)C1(C(=O)OC)C/C=C\CCN(S(=O)(=O)c2ccccc2[N+](=O)[O-])CC1 | . | 2.2 | -0.8 | . | . | .
COc1ccc(CC(=O)NCCS(=O)(=O)N2CCN(c3ccccc3)CC2)cc1 | 11.3* | -1.6 | -1.8 | . | 0.8 | -0.1
COc1ccc(-c2ccc(CN3C(C(C)C)C(=O)N(Cc4cn(Cc5ccco5)nn4)CCS3(=O)=O)cc2)cn1 (stereo not given) | . | 17.1 | -0.7 | . | . | .
Brc1ccc(CNCc2cccs2)cc1 | 0.9 | -6.7 | 0.6 | 1.8 | 2.9 | .
O=C(COC(=O)c1ccco1)Nc1nc2c(F)c(F)c(F)cc2s1 | 0.0 | 3.2 | 3.7 | -2.8 | -4.9 | .
CCOC(=O)c1nccnc1C(=O)Nc1ccc(C(F)(F)F)cc1 | 4.7 | 11.4 | 2.0 | 23.7 | -0.9 | .
COc1ccc(OC)c(NC(=O)Nc2nnc([C@H]3C[C@H](O)[C@@H](CO)O3)s2)c1 | . | -5.3 | 0.6 | . | . | .
C=CCNC(=O)c1onc(CSc2ccccc2CC)c1C(=O)O | 12.0* | -8.1 | 0.6 | -5.4 | 2.6 | -1.3
Cc1ccc(OCCNC(=O)CNC(=O)c2ccc3c(c2)OCO3)cc1 | 11.1* | -4.2 | -0.5 | . | 0.8 | -4.1
Cn1c(O)c(N=NC(=O)CNC(=O)c2ccccc2)c2ccccc21 | 0.0* | -8.4 | -0.8 | -22.6 | -1.7 | -0.2
CC(=O)c1ccc2c(c1)Nc1ccccc1S2 | -3.2 | -1.0 | 1.7 | 6.5 | -34.7 | .
Cc1nn2c(COc3ccc(NC(=O)c4ccccc4Cl)cc3)nnc2c2ccccc12 | 0.0 | 4.9 | 0.7 | 4.9 | 0.9 | .
